Source: the supplement of paper PMC8975748
Where a name gives a salt, the structure may show the parent alone. ± gives the standard deviation of the averaged measurements.

Experiments:
[1] = tested on: Saccharomyces cerevisiae BY4741 SeMeCo community; assay: mean cell size (pixel area) (pixels); higher = larger cells; details: 10 µM; 24 h; SM minimal medium
Procedure, shortened: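 Drug was acoustically predosed into 384-well plates to a final 10 µM in SM medium, and each well received 70 µl of Saccharomyces cerevisiae BY4741 diluted to OD600 = 0.3 from an overnight preculture at OD600 = 1.0. This four-plasmid fluorescent community carries one fluorescent marker per plasmid, and each plasmid complements one auxotrophy. After 24 h, the cells were fixed with paraformaldehyde and imaged by automated confocal microscopy, and Harmony analysis yielded mean cell pixel area per well. Each value is averaged over 3 replicates. Same SeMeCo high-content imaging drug screen: Selleck FDA-approved drugs at 10 µM, 24 h in SM medium, 384-well plates, 3 replicates.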

[2] = tested on: Saccharomyces cerevisiae BY4741 SeMeCo community; assay: z-score of subpopulation abundance vs DMSO median, subpopulation auxotrophic for M; higher = larger share of this subpopulation than in DMSO controls; details: 10 µM; 24 h; SM minimal medium; subpopulation (auxotrophy): M
Procedure, shortened: (§1)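 Scoring was based on each subpopulation's abundance, expressed as a z-score against the vehicle-well median. A Saccharomyces cerevisiae BY4741 community with four plasmids, each restoring one auxotrophy and encoding a distinct fluorescent protein, was pre-grown overnight to OD600 1.0, diluted to 0.3, and added at 70 µl to 384-well plates acoustically predosed with library drugs (10 µM final). It then grew 24 h in minimal SM medium before paraformaldehyde fixation and automated confocal microscopy, with single-auxotroph fluorescent strains setting thresholds and autofluorescence correction.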

[3] = tested on: Saccharomyces cerevisiae BY4741 SeMeCo community; assay: z-score of subpopulation abundance vs DMSO median, subpopulation auxotrophic for L; higher = larger share of this subpopulation than in DMSO controls; details: 10 µM; 24 h; SM minimal medium; subpopulation (auxotrophy): L
Procedure, shortened: as §1

[4] = tested on: Saccharomyces cerevisiae BY4741 SeMeCo community; assay: z-score of subpopulation abundance vs DMSO median, subpopulation auxotrophic for U; higher = larger share of this subpopulation than in DMSO controls; details: 10 µM; 24 h; SM minimal medium; subpopulation (auxotrophy): U
Procedure, shortened: as §1

[5] = tested on: Saccharomyces cerevisiae BY4741 SeMeCo community; assay: z-score of subpopulation abundance vs DMSO median, subpopulation auxotrophic for H; higher = larger share of this subpopulation than in DMSO controls; details: 10 µM; 24 h; SM minimal medium; subpopulation (auxotrophy): H
Procedure, shortened: as §1

[6] = tested on: Saccharomyces cerevisiae BY4741 SeMeCo community; assay: z-score of subpopulation abundance vs DMSO median, subpopulation auxotrophic for LU; higher = larger share of this subpopulation than in DMSO controls; details: 10 µM; 24 h; SM minimal medium; subpopulation (auxotrophy): LU
Procedure, shortened: as §1

[7] = tested on: Saccharomyces cerevisiae BY4741 SeMeCo community; assay: z-score of subpopulation abundance vs DMSO median, subpopulation auxotrophic for LM; higher = larger share of this subpopulation than in DMSO controls; details: 10 µM; 24 h; SM minimal medium; subpopulation (auxotrophy): LM
Procedure, shortened: as §1

[8] = tested on: Saccharomyces cerevisiae BY4741 SeMeCo community; assay: z-score of subpopulation abundance vs DMSO median, subpopulation auxotrophic for HM; higher = larger share of this subpopulation than in DMSO controls; details: 10 µM; 24 h; SM minimal medium; subpopulation (auxotrophy): HM
Procedure, shortened: as §1

[9] = tested on: Saccharomyces cerevisiae BY4741 SeMeCo community; assay: z-score of subpopulation abundance vs DMSO median, subpopulation auxotrophic for HU; higher = larger share of this subpopulation than in DMSO controls; details: 10 µM; 24 h; SM minimal medium; subpopulation (auxotrophy): HU
Procedure, shortened: as §1

[10] = tested on: Saccharomyces cerevisiae BY4741 SeMeCo community; assay: z-score of subpopulation abundance vs DMSO median, subpopulation auxotrophic for UM; higher = larger share of this subpopulation than in DMSO controls; details: 10 µM; 24 h; SM minimal medium; subpopulation (auxotrophy): UM
Procedure, shortened: as §1

[11] = tested on: Saccharomyces cerevisiae BY4741 SeMeCo community; assay: z-score of subpopulation abundance vs DMSO median, subpopulation auxotrophic for HL; higher = larger share of this subpopulation than in DMSO controls; details: 10 µM; 24 h; SM minimal medium; subpopulation (auxotrophy): HL
Procedure, shortened: as §1

[12] = tested on: Saccharomyces cerevisiae BY4741 SeMeCo community; assay: z-score of subpopulation abundance vs DMSO median, subpopulation auxotrophic for HLM; higher = larger share of this subpopulation than in DMSO controls; details: 10 µM; 24 h; SM minimal medium; subpopulation (auxotrophy): HLM
Procedure, shortened: as §1

[13] = tested on: Saccharomyces cerevisiae BY4741 SeMeCo community; assay: z-score of subpopulation abundance vs DMSO median, subpopulation auxotrophic for HUM; higher = larger share of this subpopulation than in DMSO controls; details: 10 µM; 24 h; SM minimal medium; subpopulation (auxotrophy): HUM
Procedure, shortened: as §1

[14] = tested on: Saccharomyces cerevisiae BY4741 SeMeCo community; assay: z-score of subpopulation abundance vs DMSO median, subpopulation auxotrophic for LUM; higher = larger share of this subpopulation than in DMSO controls; details: 10 µM; 24 h; SM minimal medium; subpopulation (auxotrophy): LUM
Procedure, shortened: as §1

[15] = tested on: Saccharomyces cerevisiae BY4741 SeMeCo community; assay: z-score of subpopulation abundance vs DMSO median, subpopulation auxotrophic for HLUM; higher = larger share of this subpopulation than in DMSO controls; details: 10 µM; 24 h; SM minimal medium; subpopulation (auxotrophy): HLUM
Procedure, shortened: as §1

[16] = tested on: Saccharomyces cerevisiae BY4741 SeMeCo community; assay: z-score of prototroph abundance vs DMSO median; higher = larger share of this subpopulation than in DMSO controls; details: 10 µM; 24 h; SM minimal medium; subpopulation (auxotrophy): Prototroph
Procedure, shortened: as §1

[17] = tested on: Saccharomyces cerevisiae BY4741 SeMeCo community; assay: z-score of subpopulation abundance vs DMSO median, subpopulation auxotrophic for HLU; higher = larger share of this subpopulation than in DMSO controls; details: 10 µM; 24 h; SM minimal medium; subpopulation (auxotrophy): HLU
Procedure, shortened: as §1

Compound	mean cell size [1]	z-score of subpopulation abundance [2]	z-score of subpopulation abundance [3]	z-score of subpopulation abundance [4]	z-score of subpopulation abundance [5]	z-score of subpopulation abundance [6]	z-score of subpopulation abundance [7]	z-score of subpopulation abundance [8]	z-score of subpopulation abundance [9]	z-score of subpopulation abundance [10]	z-score of subpopulation abundance [11]	z-score of subpopulation abundance [12]	z-score of subpopulation abundance [13]	z-score of subpopulation abundance [14]	z-score of subpopulation abundance [15]	z-score of prototroph abundance [16]	z-score of subpopulation abundance [17]
CCn1cc(C(=O)O)c(=O)c2cc(F)c(N3CCN(C)CC3)cc21 [Pefloxacin Mesylate]	12.48 ± 0.059	-0.16	-0.33	0.14	-0.3	-0.06	0	0.05	-0.36	-0.04	0	-0.1	-0.57	0.18	-0.95	–	–
CC1=C(CC(=O)O)c2cc(F)ccc2/C1=C\c1ccc([S+](C)[O-])cc1 (configuration not stated) [Sulindac]	–	–	1.59	-1.92	0.69	–	1.7	0.57	-0.74	-1.2	0.1	-0.2	-0.07	0.36	-0.02	0.27	-0.15
Cc1ccc(S(=O)(=O)NC(=O)NN2CC3CCCC3C2)cc1 (configuration not stated) [Gliclazide]	–	–	-0.2	-0.1	-0.29	–	-0.15	0.02	–	–	0.12	-0.16	-0.04	-0.57	-0.17	0.12	-0.52
CN(C/C=C/C#CC(C)(C)C)Cc1cccc2ccccc12 [Terbinafine HCl]	12.27 ± 0.088	1.09	-0.84	–	-0.56	0.54	-0.74	-0.78	0.89	1.94	-0.47	-0.22	1.65	0.47	1	-0.62	–
CCn1cc(C(=O)O)c(=O)c2cc(F)c(N3CCN(C)CC3)cc21 [Pefloxacin Mesylate Dihydrate]	12.7 ± 0.14	1.25	-0.36	0.5	0.39	-0.04	-0.32	0.71	–	0.05	0.3	0.88	-0.06	-0.46	-0.42	–	–
Fc1ccc([C@@H]2CCNC[C@H]2COc2ccc3c(c2)OCO3)cc1 [Paroxetine HCl]	12.47 ± 0.086	-0.31	-0.43	0.75	–	-0.16	-0.61	-0.49	-1.01	-0.16	0.14	0.16	-0.39	-1.08	0.06	0.34	–
Clc1ccc2c(N3CCN(CCCN4CCN(c5ccnc6cc(Cl)ccc56)CC4)CC3)ccnc2c1 [Piperaquine phosphate]	12.2 ± 0.16	–	–	0.1	0.23	–	0.85	1.16	-0.29	0.36	-0.1	–	–	-0.03	0.31	-0.69	0.33
